In PubChem BioAssay AID734 (The Scripps Research Institute Molecular Screening Center, 2007):
Out of some 5,100 compounds screened, fewer than 10 were called active.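 Rule for the calls: active = inhibition above the mean inhibition over all tested compounds plus 3 SD (cut at about 75% in these data); inactive = the rest.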 These entries were drawn from the full list.

Molecular target: Collagenase 3 (Homo sapiens) (UniProt P45452)
Assay: human MMP13 inhibition, fluorescence-interfering compounds – biochemical, possible fluorescent artifacts, delta fluorescence, confirmation (AID 734);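 note: 0% = DMSO only wells and 100% = 8 µM reference MMP13 inhibitor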
Conditions: MMP13 fTHP FRET cleavage, delta fluorescence 4 h; hits give high values;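 each compound tested at 4 µM nominal in triplicate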

Compound	inhibition
COc1ccc(-c2ccc(-c3noc(-c4ccccc4C)n3)c(OC)n2)cc1	79.6% (active)
O=S(=O)(c1ccccc1C(F)(F)F)N1CCOCC1	6.08% (inactive)
Nc1nc2n(n1)C(c1ccco1)CC(c1ccc(F)cc1)N2 (stereo not drawn)	1.34% (inactive)
O=C(Nc1ccc(-c2nc3cccnc3s2)cc1)c1ccco1	4.83% (inactive)
O=c1c2[nH]c3ccccc3c2ncn1Cc1cccnc1	5.84% (inactive)
COC(=O)c1ccc(Sc2ccc(C)cc2)c(N)c1	-1.3% (inactive)
O=C1CCCN1CCCNc1ncnc2c1cnn2-c1ccc(Cl)cc1	3.23% (inactive)
CCOc1ccc(-c2cc(C(=O)NCCCN3CCN(CC)CC3)c3ccccc3n2)cc1	-9.76% (inactive)
CCCCNC(=O)CC1Nc2ccccc2NC1=O (stereo not drawn)	4.58% (inactive)
COc1cc(OC)cc(C(=O)NCC(=O)N2CCC(C)CC2)c1	7.88% (inactive)
N#Cc1nc(-c2ccc(F)cc2)oc1NCc1cccc2c1OCO2	-9.16% (inactive)
COc1cc2c(cc1OC)-c1cc(N3CCCCCC3)nc(=O)n1CC2	6.6% (inactive)
O=C(CSc1ccc2nnc(-c3cccc(F)c3)n2n1)NCC1CCCO1 (stereo not drawn)	0.9% (inactive)
CCCn1c(=N)c(C(=O)NCC2CCCO2)cc2c(=O)n3cccc(C)c3nc21 (stereo not drawn)	0.11% (inactive)
O=C(NCCN1CCOCC1)c1cc2ccccc2[nH]1	3.77% (inactive)
COc1ccc(-c2nnc(Nc3nc4c(OC)cccc4s3)o2)c(OC)c1	34.9% (inactive)
COc1ccccc1C(=O)Nc1ccc(S(=O)(=O)N2CCOCC2)cc1	-0.87% (inactive)
COc1ccc(C2C(C(=O)N3CCN(c4ccccn4)CC3)CC(=O)N2c2ccc(OC)cc2)cc1 (stereo not drawn)	1.09% (inactive)
COc1ccc(OC)c(-c2cc(C(=O)NCc3ccco3)no2)c1	12% (inactive)
CC(=O)c1ccc(N2CCN(C(=O)c3cc(-c4ccc5c(c4)OCO5)nc4ccccc34)CC2)cc1	4.89% (inactive)
Cc1cc(C)c2c(N)c(C(=O)Nc3nccs3)sc2n1	-7.23% (inactive)
Cc1onc(-c2ccccc2)c1C(=O)Nc1nnc(-c2ccncc2)s1	-3.75% (inactive)
CC1CCCC(C)N1C(=O)CSc1nnc(-c2c[nH]c3ccccc23)o1 (stereo not drawn)	5.55% (inactive)
